Experimental findings from PubChem BioAssay (NCI) are described below.

Some test systems named below: NCI-H23 lung; NCI-H522 lung; MALME-3M melanoma; MDA-MB-231 breast; M14 melanoma; UACC-62 melanoma; LOX IMVI melanoma; SK-MEL-28 melanoma; SR leukemia; OVCAR-8 ovarian; OVCAR-5 ovarian; OVCAR-4 ovarian; SK-OV-3 ovarian; IGROV1 ovarian; HS 578T breast; T-47D breast; SW-620 colon; MCF7 breast; HCT-116 colon; KM12 colon.
Common to all, as to assay: NCI-60 one-dose screen, 48 h (100 = growth as untreated, 0 = no growth, -100 = all killed)
What all share (conditions): 10 µM

Each structure is given as a SMILES string. Where “and” joins values, the source holds several entries; their conditions need not be identical. Equal values may be shown once. Compounds without any hit were thinned out: in the full panel of roughly 83,000, 20% have a hit.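 Cells were grown in 96-well plates and exposed to the test compound at a single concentration for 48 hours; results are reported as percent growth, with values below 10 considered active.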 Calls of active or inactive are those of the source.

In the case of `CC1=C2C(=O)[C@](C)(CO)C=C2C(=O)[C@](C)(O)C12CC2`, the growth in the experiment on NCI-H23 lung is -14.8% (active); with NCI-H522 lung it was -34.7% (active); in the experiment on MALME-3M melanoma, -24.5% (active); in the experiment with MDA-MB-231 breast, 24.6% (inactive); with M14 melanoma, 22.3% (inactive); in the experiment on UACC-62 melanoma, 7.31% (active). The growth in the experiment on LOX IMVI melanoma was -25.9% (active); in the experiment on SK-MEL-28 melanoma, 17.9% (inactive); in the experiment with SR leukemia, 12.8% (inactive); in the experiment with OVCAR-8 ovarian it was 33% (inactive); in the experiment on OVCAR-5 ovarian, 10.2% (inactive); in the experiment on OVCAR-4 ovarian, 44.4% (inactive). In addition, the growth in the experiment on SK-OV-3 ovarian is 24.2% (inactive); with IGROV1 ovarian it was 18.9% (inactive); in the experiment with HS 578T breast it was 80.4% (inactive); in the experiment with T-47D breast, 6.69% (active); with SW-620 colon, 9.68% (active); with MCF7 breast, 1.34% (active). For the same compound, the growth was 5.03% (active) in the experiment with HCT-116 colon and 31.9% (inactive) in the experiment on KM12 colon.

Take `CC1=C2C(=C[C@@](C)(COS(C)(=O)=O)[C@@H]2O)C(=O)[C@](C)(O)C12CC2`: the growth in the experiment on NCI-H23 lung is -18.5% (active); in the experiment with NCI-H522 lung, -6.78% (active); with MALME-3M melanoma it was -33% (active); with MDA-MB-231 breast, 8.84% (active); in the experiment with M14 melanoma, -8.82% (active); in the experiment with UACC-62 melanoma, -67.1% (active). In addition, the growth was -3.47% (active) in the experiment on LOX IMVI melanoma; -28.4% (active) with SK-MEL-28 melanoma; 2.86% (active) in the experiment with SR leukemia; 12.5% (inactive) in the experiment with OVCAR-8 ovarian; 1.82% (active) in the experiment with OVCAR-5 ovarian; -0.135% (active) in the experiment with OVCAR-4 ovarian. Also, the growth with SK-OV-3 ovarian is -13.9% (active); in the experiment with IGROV1 ovarian, 8.2% (active); in the experiment with HS 578T breast it was -9.58% (active); with T-47D breast, -0.976% (active); in the experiment with SW-620 colon, 11.7% (inactive); in the experiment on MCF7 breast, 3.13% (active). In addition, the growth was 4.67% (active) in the experiment with HCT-116 colon and -3.28% (active) in the experiment on KM12 colon.

In the case of `C/C=C/CC(C)C(O)[C@H](NC(=O)[C@@H]1CCCN1C(=O)C(C)(C)NC(=O)CCCCCCC)C(=O)N[C@@](C)(CC)C(=O)N[C@@H](CCC(N)=O)C(=O)N[C@H](CCC(N)=O)C(=O)NC(C)(C)C(=O)NC(C)(C)C(=O)N[C@@H](CCC(N)=O)C(=O)N[C@H](CC(C)C)C(=O)N[C@H](CO)CC(C)C` (some centres undefined), the growth was 16.4% (inactive) with NCI-H23 lung; 103% (inactive) and -8.57% (active) in the experiment with NCI-H522 lung; 109% (inactive) and -65.1% (active) with MALME-3M melanoma; 108% (inactive) and -6.87% (active) in the experiment on MDA-MB-231 breast; 103% (inactive) and 25.1% (inactive) in the experiment with M14 melanoma; 103% (inactive) and 19.2% (inactive) in the experiment on UACC-62 melanoma. Also, the growth is 33.2% (inactive) with LOX IMVI melanoma; 107% (inactive) and -74.9% (active) with SK-MEL-28 melanoma; 92.9% (inactive) and 0.907% (active) with SR leukemia; 106% (inactive) and 24.6% (inactive) in the experiment with OVCAR-8 ovarian; 114% (inactive) and 40% (inactive) in the experiment with OVCAR-5 ovarian; 108% (inactive) and 44.5% (inactive) with OVCAR-4 ovarian. Besides, the growth with SK-OV-3 ovarian was 101% (inactive) and 52.6% (inactive); in the experiment on IGROV1 ovarian, 113% (inactive) and 46.4% (inactive); in the experiment on HS 578T breast, 110% (inactive) and -10.8% (active); in the experiment with T-47D breast it was 102% (inactive) and 7.2% (active); with SW-620 colon, 103% (inactive) and 31.6% (inactive); with MCF7 breast, 93.3% (inactive) and 4.76% (active). The growth in the experiment on HCT-116 colon was 108% (inactive) and 25.3% (inactive); in the experiment with KM12 colon, 119% (inactive) and -53% (active).

Turning to `CC1=C(CN(O)C(N)=O)C2=C(C)C3(CC3)[C@@](C)(O)C(=O)C2=C1`, the growth was -28.5% (active) with NCI-H23 lung; 0.934% (active) in the experiment with NCI-H522 lung; -39.2% (active) in the experiment with MALME-3M melanoma; 6.59% (active) with MDA-MB-231 breast; -63% (active) in the experiment with M14 melanoma; -19.7% (active) in the experiment on UACC-62 melanoma. Moreover, the growth with LOX IMVI melanoma was -27.6% (active); in the experiment with SK-MEL-28 melanoma it was -33% (active); with SR leukemia it was 67.6% (inactive); in the experiment with OVCAR-8 ovarian it was 1.75% (active); in the experiment with OVCAR-5 ovarian it was 17.5% (inactive); in the experiment on OVCAR-4 ovarian it was -0.96% (active). For the same compound, the growth with SK-OV-3 ovarian is -16.3% (active); in the experiment on IGROV1 ovarian it was 11.1% (inactive); in the experiment on HS 578T breast, -16.8% (active); in the experiment on T-47D breast, -3.77% (active); in the experiment on SW-620 colon it was 86% (inactive); in the experiment on MCF7 breast it was 9.79% (active). Also, the growth in the experiment with HCT-116 colon was 4.72% (active); in the experiment on KM12 colon, 3.43% (active).

Consider `C=C1[C@@H](C)C2[C@H](Cc3ccccc3)NC(=O)[C@]23[C@H](OC(C)=O)/C=C/[C@@](C)(O)C(=O)[C@@H](C)C/C=C/[C@H]3[C@@H]1O` (some centres undefined), for which the growth with NCI-H23 lung was 69.8% (inactive); with NCI-H522 lung it was 22.3% (inactive); in the experiment on MALME-3M melanoma, 81.2% (inactive); in the experiment on MDA-MB-231 breast it was 33% (inactive); in the experiment with M14 melanoma, 51.3% (inactive); with UACC-62 melanoma, 84.5% (inactive). Moreover, the growth is 1.65% (active) with LOX IMVI melanoma; 87.1% (inactive) with SK-MEL-28 melanoma; 43.2% (inactive) in the experiment on SR leukemia; 74.6% (inactive) with OVCAR-8 ovarian; 96.1% (inactive) in the experiment with OVCAR-5 ovarian; 34.7% (inactive) in the experiment on OVCAR-4 ovarian. The growth with SK-OV-3 ovarian is 15.1% (inactive); in the experiment on IGROV1 ovarian, 8.46% (active); in the experiment on HS 578T breast, 9.13% (active); in the experiment on T-47D breast it was 81.6% (inactive); in the experiment with SW-620 colon it was 77.2% (inactive); in the experiment with MCF7 breast it was 23.3% (inactive). Besides, the growth in the experiment on HCT-116 colon was 44.4% (inactive); in the experiment with KM12 colon, 62.7% (inactive).

Regarding `NC1CCc2cc(O)c(O)cc2C1` (centres undefined), the growth is 91.8% (inactive) with NCI-H23 lung; 92.3% (inactive) in the experiment on NCI-H522 lung; 101% (inactive) in the experiment with MDA-MB-231 breast; 83.5% (inactive) in the experiment on M14 melanoma; 99.4% (inactive) with UACC-62 melanoma; 70.9% (inactive) in the experiment with LOX IMVI melanoma. The growth in the experiment with SK-MEL-28 melanoma was 87.1% (inactive); with SR leukemia, -24.1% (active); in the experiment on OVCAR-8 ovarian, 101% (inactive); in the experiment on OVCAR-5 ovarian, 91.4% (inactive); with OVCAR-4 ovarian it was 98.7% (inactive); with SK-OV-3 ovarian it was 104% (inactive). Also, the growth in the experiment on IGROV1 ovarian is 97.9% (inactive); in the experiment with HS 578T breast, 100% (inactive); with T-47D breast, 88.9% (inactive); with SW-620 colon it was 93.1% (inactive); with MCF7 breast, 63.6% (inactive); with HCT-116 colon it was 58.1% (inactive). Further, the growth with KM12 colon is 97.5% (inactive).
